Screening results deposited in PubChem by National Center for Advancing Translational Sciences (NCATS).
Tau fluor cs: counter-screen for tau fibril formation inhibitors; Potency, µM (titrated, usually from 57.7 µM), for inactives: at the top dose activity change, negative = decrease; tau K18 P301L Alexa594 fluorescence, heparin fibrillization; 280,000 tested, 0.93% active; further: potency means the concentration at half of the fitted maximal effect; nearly all actives have a fitted effect of over 55% in size
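Human K18 P301L tau (15 uM unlabeled plus 0.24 uM Alexa 594-labeled, final) in 100 mM sodium acetate pH 7 was mixed with compound and 20 uM heparin and incubated 6 hr at 37 C.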
Sfp inh: blocks B. subtilis Sfp PPTase activity | AID 1490 | Potency, µM, for inactives: largest response in the series, negative = inhibition, most hits filed as inhibitors | 310,000 tested, 3.5% active | Biochemical Sfp PPTase activity, qHTS | Q9F4F7;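 further: the enzyme is Sfp with the accession as filed and its product quenches rhodamine fluorescence; potency means the concentration at half of the fitted maximal effect; 0% = enzyme reaction without inhibitor and -100% = no enzyme wells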
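After 15 min at room temperature with compound, 15 nM Sfp received 5 uM rhodamine-CoA plus 12.5 uM BHQ-2-ybbR (50 mM Hepes pH 7.6, 10 mM MgCl2). Rate came from the fluorescence difference over 30 min, ex 525/em 598 nm.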
G9a inh: inhibitors of human histone lysine methyltransferase G9a. G9a H3K9 monomethylation, AlphaScreen, 2 h. Potency, µM (top dose mostly 102 µM), for the others: at the highest dose activity, negative = inhibition, hits mostly inhibitors. Q96KQ7. AID 504332. 350,000 tested, 8.8% active; further: potency means the concentration at half of the fitted maximal effect; nearly all actives have a fitted effect of over 75% in size
Target sequence (Q96KQ7 913-1193 limits assumed): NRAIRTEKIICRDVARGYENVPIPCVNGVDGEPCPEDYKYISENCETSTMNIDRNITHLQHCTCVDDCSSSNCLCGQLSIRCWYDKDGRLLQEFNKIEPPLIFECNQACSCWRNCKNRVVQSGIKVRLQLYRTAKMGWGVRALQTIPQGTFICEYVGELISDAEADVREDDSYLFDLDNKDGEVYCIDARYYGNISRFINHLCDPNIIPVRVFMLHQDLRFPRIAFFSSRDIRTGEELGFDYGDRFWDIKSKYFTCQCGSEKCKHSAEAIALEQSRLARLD
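Chemiluminescent proximity detection of H3K9 monomethylation, read after 10 min bead incubation in the dark. Reaction: 20 nM G9a, 500 nM biotin-H3K9 peptide, 20 uM SAM cofactor, 2 h, room temperature, following 15 min enzyme-compound preincubation.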
Tau FP inhib: inhibitors of human tau fibril formation; P10636; K18 P301L tau heparin fibrillization, Alexa594 FP, 6 h; Potency, µM (highest dose often 57.7 µM), for the others: at the highest dose activity, negative = inhibition, most hits filed as inhibitors; 280,000 tested, 0.39% active; further: potency means the concentration at half of the fitted maximal effect; nearly all actives have a fitted effect of over 55% in size
Target sequence (P10636 561-689 P618L limits assumed): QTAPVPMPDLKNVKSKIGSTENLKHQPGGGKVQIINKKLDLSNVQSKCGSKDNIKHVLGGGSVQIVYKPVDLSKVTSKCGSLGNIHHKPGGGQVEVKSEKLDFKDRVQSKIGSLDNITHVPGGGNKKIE
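Compound effects on tau fibrillization are measured by Alexa 594 fluorescence polarization (ex 555, em 632 nm). K18 P301L tau is used at 15 uM with 0.24 uM labeled tracer, and 20 uM heparin induces aggregation over 6 hr at 37 C.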
Coupling enz: inhibits coupling enzyme system, counter-screen for aldolase hits; activity change, negative = inhibition, % at 58.2 µM, hits read low; 290,000 tested, 0.67% active; coupling enzyme system counterscreen, AmpLite Red fluorescence; in the data active means activity change below about -30%
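Final compound at 57.5 uM, incubated 10 min at RT with coupling enzyme reagent (glyceraldehyde-3-phosphate), then 20 min with substrate and AmpLite Red detection. Fluorescence read at 525/598 nm; tests interference with the coupling assay, not aldolase inhibition.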
Tau fibril ThT: tau fibrillization inhibition (ThT binding); Potency, µM (doses to about 57.4 µM), for the others: at the highest dose activity, negative = inhibition, most hits filed as inhibitors; AID 1460; 270,000 tested, 2.1% active; recombinant tau K18 P301L, heparin-induced fibrillization, ThT fluorescence; further: potency means the concentration at half of the fitted maximal effect; nearly all actives have a fitted effect of over 55% in size
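ThT emission at 510 nm, taken 1 hr after adding 30 uM dye, quantifies aggregates formed when 20 uM heparin acts on human tau K18 P301L for 6 hr at 37 C.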
* marks the source's active call; other numbers are inactive results; [ ] = remark or other dose. A selection: hits, their analogues and other compounds. The true share with any hit is near 11%. Unless noted, the call rests on the fitted dose curve; in most records, active means well fitted curve in the direction sought with a large enough effect; inconclusive means small, poorly fitted or top-dose-only effect, or another doubt; inactive means no such curve, though single readings can be large; an effect the other way counts as inactive or inconclusive. Unless noted, on the % scale 0 is the no-effect control and ±100 the full control effect.

Results for CCOC(=O)c1cccc(OCC(O)CNCCOc2ccccc2F)c1 (centres undefined) ?
Sfp inh: -22%; G9a inh: 50µM*; Coupling enz: 3

Results for O=C1C2=C(C(=O)c3ccccc31)C1O[C@](c3ccsc3)(Cc3ccccc31)O2 ?
Sfp inh: -3%; G9a inh: -38%[2.33 µM]; Coupling enz: -16

Results for Cc1cc(=O)[nH]c(SCC(=O)N2CCCC(C)C2)n1 (centres undefined) ?
Sfp inh: -1%; G9a inh: 15%; Coupling enz: 3

What do the screens show for `COc1ccc(/C=C(\NC(=O)c2ccccc2)C(=O)N2CCCCC2)cc1OC`?
Sfp inh: 5%; G9a inh: 28%; Coupling enz: 2

What do the screens show for `C/C(=N/NS(=O)(=O)c1cc(C)ccc1C)c1c[nH]c2ccccc12`?
Sfp inh: 5%; G9a inh: inconclusive

What do the screens show for `COC(=O)N[C@@H](/C=C/c1ccccc1)[C@@H](C)[N+](=O)[O-]`?
Tau fluor cs: -3%; Sfp inh: -8%; Tau FP inhib: -5%; Coupling enz: 2; Tau fibril ThT: -3%

How did CCCN1Cc2cccc(C(=O)N3CCN(c4cc(Cl)ccc4C)CC3)c2C1=O do in these assays?
Tau fluor cs: -2%; Sfp inh: 3%; G9a inh: -80%; Tau FP inhib: 3%; Coupling enz: 4; Tau fibril ThT: -9%

Results for Cc1nc(C)c(-c2ccc(SCC(=O)Nc3cccc(C)c3C)nn2)s1 ?
Tau fluor cs: 2%; G9a inh: 4%[59 µM]; Tau FP inhib: 9%; Tau fibril ThT: -9%

What do the screens show for `Cc1nn(-c2ccccn2)c2c1C(c1ccsc1)C1=C(CCCC1=O)N2` (centres undefined)?
Tau fluor cs: -8%; Sfp inh: 6%; G9a inh: inconclusive; Tau FP inhib: -1%; Coupling enz: -3; Tau fibril ThT: -8%

What do the screens show for `CC(=O)Nc1cccc(C(=O)/C=C/c2ccc(N(C)C)cc2)c1`?
Tau fluor cs: 16µM*[quencher]; Sfp inh: -19%; G9a inh: 15%[59 µM]; Tau FP inhib: 0%; Coupling enz: -8; Tau fibril ThT: 25µM*

Results for Cc1nc(SCC(=O)c2cccs2)c2oc3ccccc3c2n1 ?
Tau fluor cs: -24%; Sfp inh: 79µM*; G9a inh: 14%[12.7 µM]; Tau FP inhib: 7%; Coupling enz: 7; Tau fibril ThT: inconclusive

What do the screens show for `Cc1cc(N2CCCCC2)nc2ccc(NC(=O)c3cccc(Cl)c3)cc12`?
Tau fluor cs: 14µM*[quencher]; G9a inh: -10%[59 µM]; Tau FP inhib: inconclusive; Tau fibril ThT: 10µM*

What do the screens show for `O=C1N/C(=C/c2cccn2-c2ccccc2)C(=O)N1Cc1ccccc1F`?
Tau fluor cs: 9%; Sfp inh: -3%; G9a inh: inconclusive; Tau FP inhib: 5%; Coupling enz: 0; Tau fibril ThT: 8%

What do the screens show for `CN(C)CCCN(C(=O)c1cc(-c2cccs2)nc2ccccc12)c1nc2c(F)cccc2s1`?
Sfp inh: 79µM*

Results for Cc1ccc(NS(=O)(=O)c2cc(-c3cnc(C4CC4)o3)ccc2C)cc1Cl ?
Tau fluor cs: inconclusive; G9a inh: -2%[59 µM]; Tau FP inhib: -6%; Tau fibril ThT: -6%

Results for O=C1C2C(c3ccccc3)CC=CC2C(c2cccc([N+](=O)[O-])c2)N1Cc1ccccc1 (centres undefined) ?
Sfp inh: 11%; Coupling enz: 3

How did CCOc1ccccc1C(C(=O)NC1CCCC1)N(C(=O)c1csnn1)C1CC1 (centres undefined) do in these assays?
Sfp inh: 2%; G9a inh: 23%; Coupling enz: 5

What do the screens show for `N#Cc1ccc[n+](CC(=O)c2ccc(Cl)cc2)c1`?
Sfp inh: 11%; G9a inh: 79µM*; Coupling enz: 0

What do the screens show for `CN(c1ccc(C(=O)NCCSCc2ccco2)cc1)S(C)(=O)=O`?
Tau fluor cs: -6%; Sfp inh: 35µM*; G9a inh: -35%[59 µM]; Tau FP inhib: -4%; Coupling enz: -11; Tau fibril ThT: inconclusive

Results for O=C(c1ccc(S(=O)(=O)N2CCCC2)cc1)N1CCN(c2cccc(Cl)c2)CC1 ?
Sfp inh: 0%; G9a inh: -14%; Coupling enz: 1

What do the screens show for `CC(C)(C)C1CCc2c(sc3c2C(=O)NC(c2ccco2)N3)C1` (centres undefined)?
Tau fluor cs: -14%; Sfp inh: 56µM*; G9a inh: 10µM*; Tau FP inhib: -3%; Coupling enz: 1; Tau fibril ThT: inconclusive

How did Cc1cc(=O)[nH]c(N=N/C(=N/Nc2ccccc2C)c2ccccc2)n1 do in these assays?
Tau fluor cs: inconclusive; Sfp inh: 7%; G9a inh: 28µM*; Tau FP inhib: 0%; Coupling enz: -1; Tau fibril ThT: inconclusive

Results for COc1cc(C2C(C(=O)c3ccco3)=C(O)C(=O)N2CC2CCCO2)ccc1O (centres undefined) ?
Sfp inh: 4%; G9a inh: 50µM*; Coupling enz: 0
